From PubChem
ALOX12 inh: blocks human arachidonate 12S-lipoxygenase; AID 1671190; 580,000 compounds, 1.1% hits; Potency, µM (series often up to 108 µM), most hits filed as inhibitors; P18054; purified 12hLO, xylenol orange hydroperoxide absorbance
Target sequence (P18054 whole entry, looked up): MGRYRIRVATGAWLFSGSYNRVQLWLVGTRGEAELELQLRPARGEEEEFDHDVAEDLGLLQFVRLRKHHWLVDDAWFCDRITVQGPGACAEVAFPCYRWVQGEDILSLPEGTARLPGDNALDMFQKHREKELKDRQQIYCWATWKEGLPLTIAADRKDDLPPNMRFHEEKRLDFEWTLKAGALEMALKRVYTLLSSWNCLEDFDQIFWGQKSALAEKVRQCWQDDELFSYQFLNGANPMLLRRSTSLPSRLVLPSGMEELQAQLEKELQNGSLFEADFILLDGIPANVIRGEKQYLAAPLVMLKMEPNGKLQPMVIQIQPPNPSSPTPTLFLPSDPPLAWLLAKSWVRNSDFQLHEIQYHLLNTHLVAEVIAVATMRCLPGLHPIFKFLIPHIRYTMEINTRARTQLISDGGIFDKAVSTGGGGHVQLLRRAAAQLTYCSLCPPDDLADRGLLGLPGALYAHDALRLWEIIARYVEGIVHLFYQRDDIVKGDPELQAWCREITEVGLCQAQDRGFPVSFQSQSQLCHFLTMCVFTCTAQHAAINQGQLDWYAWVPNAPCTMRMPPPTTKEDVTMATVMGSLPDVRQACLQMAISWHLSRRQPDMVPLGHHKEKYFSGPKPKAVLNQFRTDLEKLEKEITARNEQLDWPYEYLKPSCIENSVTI
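Hydroperoxide product was detected by ferrous iron/xylenol orange as the 573 to 405 nm absorbance ratio. Arachidonic acid at 40 uM (final) was turned over for 30 min at room temperature by 150 nM human 12hLO, pH 7.0 Hepes buffer, after 15 min compound preincubation.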
ELG1 repair inh: inhibitors of ELG1-dependent DNA repair in HEK293T cells; HEK293T ELG1-luciferase reporter, luminescence, 16 h; DNA damage induced by 5-fluorouridine; Potency, µM (top dose mostly 46.1 µM), most hits filed as inhibitors; 330,000 compounds, 2.3% hits; further: nearly all actives have a fitted effect of over 55% in size
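Step one: seed 2,000 cells per well. Step two: pin-transfer compound or DMSO alongside 5-fluorouridine. Step three: incubate 16 hr, 37 °C, 5% CO2. Step four: add ONE-Glo, wait 30 min, read luminescence.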
Gal4-VP16 FLuc: Gal4-VP16 reporter inhibition counter-screen; Potency, µM (top dose mostly 53.6 µM), most hits filed as inhibitors; Drosophila S2 Gal4-VP16 UAS-luciferase, luminescence, 20 h; AID 2546; 310,000 compounds, 3.5% hits;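 further: Gal4-VP16 expression switched on by copper sulfate through the metallothionein promoter; nearly all actives have a fitted effect of over 50% in size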
DT40 TDP1 CPT: growth inhibition of DT40 Tdp1-/-;hTDP1 cells with camptothecin (screen for TDP1 inhibitors). chicken DT40 Tdp1-/-;hTDP1 cells + 20 nM CPT, ATP luminescence, 48 h. Potency, µM (top dose mostly 46.2 µM), usual class: inhibitors. 420,000 compounds, 12% hits; further: nearly all actives have a fitted effect of over 55% in size
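Cell growth measured by CellTiter-Glo luminescence after a minimum 48 h, 37 C compound exposure with 20 nM CPT in Tdp1-knockout DT40 cells stably expressing hTDP1, seeded 400/well; qHTS titration format.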
TDP1 cell noCPT: qHTS for Inhibitors of human tyrosyl-DNA phosphodiesterase 1 (TDP1): qHTS in cells in absence of CPT; DT40 Tdp1-/- hTDP1 cells, no CPT, ATP luminescence, 48 h; Potency, µM (doses to about 46.2 µM), most hits filed as inhibitors; 420,000 compounds, 15% hits; AID 686978, 2013; further: nearly all actives have a fitted effect of over 55% in size
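Stably hTDP1-transfected Tdp1-null chicken DT40 cells were treated with library compounds minus camptothecin and grown for at least 48 hr at 37 °C, after which cellular ATP was quantified by luminescence.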
RORg inh: blocks mouse ROR gamma transcriptional activity. Potency, µM (titrated, usually from 53.6 µM), hits mostly inhibitors. AID 2551. 310,000 compounds, 5.4% hits. Drosophila S2 Gal4-RORgamma UAS-luciferase reporter, 20 h; further: nearly all actives have a fitted effect of over 60% in size
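In this cell-based reporter format, copper sulfate (700 uM final) drives Gal4–ROR gamma fusion expression from a metallothionein promoter in Drosophila Schneider cells; compounds preincubated 1 hr, reporter read after 20 hr at ambient temperature.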
Each line names hits and unclear results; the compound was inactive in the other large screens. An excerpt weighted towards active compounds, which were near 15% of everything screened. The call rests on the fitted dose curve; in most records, active means well fitted curve in the direction sought with a large enough effect; inconclusive means small, poorly fitted or top-dose-only effect, or another doubt; inactive means no such curve, though single readings can be large; an effect the other way counts as inactive or inconclusive.

O=C(O)Cn1cc(C(=O)c2cccs2)c2ccccc21	DT40 TDP1 CPT inconclusive
COc1ccc(-c2cn3cc(Cl)ccc3n2)cc1OC	ALOX12 inh inconclusive, ELG1 repair inh inconclusive, TDP1 cell noCPT inconclusive
Cc1ccccc1NC(=O)N1CCCC1C(=O)NCc1cccs1 (configuration not stated)	ELG1 repair inh inconclusive
Clc1ccc(-c2c[n+]3c(n2-c2ccccc2)SCC3)cc1	ELG1 repair inh 7.3µM, DT40 TDP1 CPT inconclusive, TDP1 cell noCPT inconclusive
CCOC(=O)CSC1=N/C(=C\c2ccc(OC)c(OC)c2)C(=O)N1C	DT40 TDP1 CPT 26µM, TDP1 cell noCPT inconclusive
CC1CN(Cc2coc(-c3cccc(F)c3)n2)CCO1 (configuration not stated)	none (no result: ELG1 repair inh, Gal4-VP16 FLuc, DT40 TDP1 CPT, TDP1 cell noCPT, RORg inh)
O=C(CSc1nnc(-c2ccccc2O)o1)Oc1ccc(OCc2ccccc2)cc1	ELG1 repair inh inconclusive, DT40 TDP1 CPT 13µM, TDP1 cell noCPT 13µM
COc1ccccc1NC(=O)Nc1nnc(CC(=O)NCc2ccccc2)s1	none (no result: ELG1 repair inh, Gal4-VP16 FLuc, DT40 TDP1 CPT, TDP1 cell noCPT, RORg inh)
CCOc1cc(CNc2ccc(Br)cc2)cc(Br)c1OCC(=O)NC(C)(C)C	ELG1 repair inh inconclusive, DT40 TDP1 CPT 21µM, TDP1 cell noCPT inconclusive
CSc1cc(-c2ccc(Cl)cc2)c(C(=O)NC(C)C)s1	ELG1 repair inh inconclusive, DT40 TDP1 CPT 9.2µM, TDP1 cell noCPT 11.6µM
COc1ccc(NS(=O)(=O)c2ccc3c(c2)OCCO3)cc1OC	ELG1 repair inh 2.31µM, Gal4-VP16 FLuc 7.08µM, DT40 TDP1 CPT 7.31µM, TDP1 cell noCPT 5.8µM, RORg inh inconclusive
S=C(NCc1ccccc1)Nc1ccc(Sc2ccc(Br)cc2)cc1	ALOX12 inh 28µM (no result: ELG1 repair inh, Gal4-VP16 FLuc, DT40 TDP1 CPT, TDP1 cell noCPT, RORg inh)
CCCCCCC1COC(c2ccc(OCC)cc2)OC1 (configuration not stated)	none (no result: ELG1 repair inh, Gal4-VP16 FLuc, DT40 TDP1 CPT, TDP1 cell noCPT, RORg inh)
c1ccc(N2CCN(c3nccn4ccnc34)CC2)nc1	DT40 TDP1 CPT inconclusive (no result: ELG1 repair inh, Gal4-VP16 FLuc, RORg inh)
COc1ccccc1N=NC1=C(O)CC(C)(C)CC1=O	ELG1 repair inh inconclusive
Cc1cccc(C(=O)N2CCCCCC2c2nc(C)no2)c1 (configuration not stated)	none (no result: ELG1 repair inh, Gal4-VP16 FLuc, DT40 TDP1 CPT, TDP1 cell noCPT, RORg inh)
CCn1nc(C(=O)Nc2cccc(C)c2C(=O)OC)c2ccccc2c1=O	none (no result: ELG1 repair inh, Gal4-VP16 FLuc, DT40 TDP1 CPT, TDP1 cell noCPT, RORg inh)
CCn1c(=O)cc(OCC(=O)Nc2ccccc2Cl)c2ccccc21	none (no result: ELG1 repair inh, Gal4-VP16 FLuc, RORg inh)
CCN(C(=O)COC(=O)Cc1sc(N)nc1-c1ccc(C)cc1)c1cccc2ccccc12	none (no result: ELG1 repair inh, Gal4-VP16 FLuc, DT40 TDP1 CPT, TDP1 cell noCPT, RORg inh)
Cc1cccc(-c2c3c(=O)n(C)c(=O)n(C)c3cn2C(C)(C)C)c1	none
Cc1ccccc1OCC(=O)NC(=S)Nc1ccc(S(=O)(=O)NC2CCCCC2)cc1	DT40 TDP1 CPT inconclusive, TDP1 cell noCPT 13µM
CCc1cccc(NC(=O)CSC2=NS(=O)(=O)c3ccccc32)c1	ALOX12 inh inconclusive, DT40 TDP1 CPT 2.59µM, TDP1 cell noCPT 4.11µM
CCCN1C(=O)c2[nH]nc(-c3ccccc3O)c2C1c1ccc(OCc2ccccc2)c(OCC)c1 (configuration not stated)	DT40 TDP1 CPT 23.1µM, TDP1 cell noCPT 16.4µM (no result: ELG1 repair inh, Gal4-VP16 FLuc, RORg inh)
COc1ccccc1N1CCN(C(=O)CSc2nc3ccccc3nc2N2CCCCC2)CC1	ELG1 repair inh 16µM, DT40 TDP1 CPT inconclusive, TDP1 cell noCPT inconclusive
O=S(=O)(Nc1ccc2c(c1)nc1n2CCN(Cc2ccccc2)C1)c1ccc(Cl)cc1	ELG1 repair inh inconclusive, DT40 TDP1 CPT 18µM, TDP1 cell noCPT 15µM, RORg inh inconclusive
CNC(=S)NCCc1ccccc1	ALOX12 inh inconclusive, ELG1 repair inh inconclusive
CCC(=O)c1cc(F)ccc1OCC(=O)N1CCN(c2ccc(F)cc2)CC1	ELG1 repair inh inconclusive, DT40 TDP1 CPT 18.4µM, TDP1 cell noCPT 20.6µM, RORg inh inconclusive
COc1ccc(S(=O)(=O)N2CCN(CC(=O)Nc3cc(C(F)(F)F)ccc3Cl)CC2)cc1	DT40 TDP1 CPT inconclusive, TDP1 cell noCPT 10µM (no result: ALOX12 inh)
COc1ccc(NC(=O)COc2ccccc2Cl)c2cccnc12	none (no result: ELG1 repair inh, Gal4-VP16 FLuc, DT40 TDP1 CPT, TDP1 cell noCPT, RORg inh)
CCn1nc(NC(=O)c2ccco2)c2cc3cc(C)ccc3nc21	ALOX12 inh inconclusive, DT40 TDP1 CPT inconclusive, TDP1 cell noCPT inconclusive
